Our source for the B-score values is PubChem BioAssay AID641 (Vanderbilt High Throughput Screening Facility, 2007).

Hit rate of the full screen: of about 58,000 compounds, about 3,400 (5.9%) were called active. This is one part of a sample in which actives are shown more often than they occur.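 The calls were made as follows: active = luminescence count or its row- and column-corrected plate score outside the 99.7% band of the plate's sample wells, on either side; inactive = the rest.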

The target of the assay is D(1A) dopamine receptor (Homo sapiens) (UniProt P21728). Briefly: D1 CRE-luciferase signal change, two-sided – cell-based, HEK293 D1, dopamine EC30, D1 allosteric modulator project, primary screen (AID 641). The note with it: dopamine EC30 potentiation, at 10 µM, actives deviate in either direction.
Chain of D(1A) dopamine receptor (Homo sapiens) (P21728 whole entry, looked up): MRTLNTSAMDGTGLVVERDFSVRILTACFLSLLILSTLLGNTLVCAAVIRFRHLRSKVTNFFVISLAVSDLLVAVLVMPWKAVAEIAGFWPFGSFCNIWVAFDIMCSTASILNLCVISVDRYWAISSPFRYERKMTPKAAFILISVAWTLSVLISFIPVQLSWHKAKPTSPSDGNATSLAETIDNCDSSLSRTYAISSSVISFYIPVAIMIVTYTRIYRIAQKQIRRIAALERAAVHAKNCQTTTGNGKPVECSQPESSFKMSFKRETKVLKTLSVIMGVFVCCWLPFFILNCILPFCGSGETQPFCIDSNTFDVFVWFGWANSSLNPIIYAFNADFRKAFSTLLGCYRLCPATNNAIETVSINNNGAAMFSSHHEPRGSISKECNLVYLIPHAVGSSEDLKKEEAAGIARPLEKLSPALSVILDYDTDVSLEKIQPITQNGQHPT
With `O=C(Nc1nc2cc3c(cc2s1)OCCO3)c1cccc(S(=O)(=O)N2CCOCC2)c1`, the B-score was -0.542 (inactive).
With `COc1ccc(OC)c2c1sc(=NC(=O)CN1C(=O)CCC1=O)n2C`, the B-score is 2.86 (inactive).
With `COC(=O)c1ccc(NC(=O)CSc2nnc(Cc3cccn3C)n2-c2ccc(F)cc2)cc1` the figure was -0.00937 (inactive); with `Cc1ccc(C(=O)Nc2nnc(-c3ccncc3)s2)o1`, -0.406 (inactive).
As for `O=c1c2ccccc2oc2nc3n(c(=O)c12)CCCS3`, the B-score was 0.013 (inactive).
As to `Cn1c(SCC(=O)N2CCOCC2)nnc1-c1ccc(NC(=O)c2ccccc2F)cc1`, the B-score was -0.459 (inactive).
On to `O=C(NCc1ccc2c(c1)OCO2)C1CCCN(S(=O)(=O)c2cccs2)C1` (centres undefined), for which the B-score was -0.0139 (inactive).
Consider `CCOc1ccc(Nc2oc(Cc3ccccc3)nc2C#N)cc1`, for which the B-score was 3.11 (active).
The same measure for `CCOc1ccc2[nH]c(=O)c(CN(Cc3nnnn3CCc3ccccc3)CC3CCCO3)cc2c1` (centres undefined): 1.9 (inactive).
The same measure for `CC1CCCN(C(=O)c2ccc3c(c2)C(=O)N(CCC2=CCCCC2)C3=O)C1` (centres undefined): -0.192 (inactive); for `Cc1ccc(S(=O)(=O)NC(=O)N2CCCC(C)(C)C2)cc1`: -6.08 (active); for `NC(=O)c1ccsc1NC(=O)c1ccco1`: 0.317 (inactive).
With `CCN1CCN(C(=O)c2ccccc2N(C)S(=O)(=O)c2ccc(C)cc2)CC1`, the B-score is 0.228 (inactive).
Consider `CCn1ncc(C2=NOC(C(=O)N3CCN(c4ccccc4)CC3)C2)c1C` (centres undefined), for which the B-score is -0.447 (inactive).
For `COc1cc(-n2c(C)nc3cc(C(=O)NCc4ccco4)ccc32)cc(OC)c1OC`, the B-score was 0.213 (inactive).
`COc1ccc(N2CCN(CCNC(=O)c3nnc(Cc4c(F)cccc4Cl)o3)CC2)cc1`: the B-score was -1.8 (inactive).
With `Cc1cc(=O)n2nc(N3CCCC3C(=O)NCCCN3CC(C)CC(C)C3)sc2n1` (centres undefined) the figure was -0.000281 (inactive); with `CN(C)/C=C1/C(=O)Nc2ccccc21`, 0.196 (inactive); with `Cc1noc(C)c1S(=O)(=O)N(CC(=O)NCc1ccc(Cl)cc1)c1ccc2c(c1)OCO2`, 0.0431 (inactive).
For `c1csc(-c2nc(-c3ccncc3)no2)c1`, the B-score was 2.02 (inactive).
For the compound `CC(C)(C)n1nnnc1C(c1ccc2ncccc2c1)N1CCSCC1` (centres undefined), the B-score is -0.519 (inactive).
Turning to `O=C(CCSc1ccccc1)NCCSc1ccccn1`, the B-score is 0.117 (inactive).
Take `COc1ccc(CCn2nnnc2C(c2ccccc2)N2CCN(C)CC2)cc1OC` (centres undefined): the B-score was 0.116 (inactive).
Turning to `Fc1ccc(OCc2nn3c(Cn4nnc5ccccc54)nnc3s2)cc1`, the B-score is -0.628 (inactive).
For the compound `COCCCn1c(CCC(=O)O)ccc1-c1ccc(F)cc1`, the B-score was 0.034 (inactive).
As to `CC(=O)c1ccc(Oc2cc(C)nc(-n3nc(C)cc3C)n2)cc1`, the B-score was 11.6 (active).
`O=C(CN1CCOCC1)Nc1cc(Cl)ccc1Cl`: the B-score was -0.306 (inactive).
As for `CN1CCN(c2nc3c(c(=O)[nH]c(=O)n3C)n2Cc2cccc3ccccc23)CC1`, the B-score was -2.28 (inactive).
Consider `O=C(COC(=O)c1ccc2c(c1)OCCO2)NCc1ccccc1`, for which the B-score is 0.524 (inactive).
In the case of `COc1ccc(OC)c(Nc2nc(-c3ccc(O)c(O)c3)cs2)c1`, the B-score is -0.798 (inactive).
For the compound `Cc1nc(SC(C)C)[nH]c(=O)c1Cc1ccccc1`, the B-score was 0.348 (inactive).
Take `CC(=O)Nc1ccc(-c2nn3c(C)nnc3s2)cc1C`: the B-score is 0.141 (inactive).
For `c1nc(COc2nsnc2N2CCOCC2)cs1`, the B-score is 1.59 (inactive).
With `c1ccc(-c2nnc3n2NC(c2ccc4c(c2)OCO4)S3)cc1` (centres undefined), the B-score was 7.49 (active).
Turning to `CCc1nnc(NC(=O)CSc2nnc(-c3ccncc3)n2Cc2ccccc2)s1`, the B-score was -0.0482 (inactive).
For the compound `CCCN(CCC)C(=O)C1c2ccccc2Oc2ccccc21`, the B-score was 0.123 (inactive).
As for `Cc1nnc(SCC(=O)NCCOc2ccc(Cl)cc2)n1-c1ccccc1`, the B-score is 0.122 (inactive).
Regarding `COC(=O)C1=C(C)NC2=C(C(=O)c3ccccc32)C1c1ccc(-c2ccc(C(=O)O)cc2)o1` (centres undefined), the B-score is 6.14 (active).
For `COc1ccc(NS(=O)(=O)c2ccc(NC(C)=O)cc2)cc1OC`, the B-score is -0.458 (inactive).
Take `Cc1ccc2nc(NCCCNC(=O)c3cnccn3)c(C#N)cc2c1`: the B-score is 0.787 (inactive).
In the case of `COC(=O)C1C(=O)c2c([nH]c(C(=O)OCCSC)c2C)CC1C` (centres undefined), the B-score is 0.0229 (inactive).
On to `Cc1cc(C)nc(-n2nc(C)cc2NC(=O)c2ccc(Br)o2)n1`, for which the B-score was 6.02 (active).
The same measure for `COc1cccc(NC(=O)Nc2nnc(N3CCCCC3C)s2)c1` (centres undefined): -0.931 (inactive).
Regarding `CCn1nc(NC(=O)c2ccco2)c2cc3ccc(C)cc3nc21`, the B-score was 0.36 (inactive).
Regarding `CCCOC(=O)CC1C(=O)NCCN1Cc1ccc(F)cc1` (centres undefined), the B-score is -0.0757 (inactive).
Take `Nc1c(C(=O)NCc2ccccc2)nnn1Cc1cccc(Cl)c1`: the B-score is 0.392 (inactive).
For `Cc1nn2c3ccccc3nc2n(C)c1=O`, the B-score was 0.34 (inactive).
With `FC(F)(F)c1nnc2sc(-c3ccco3)nn12`, the B-score is 0.0156 (inactive).
In the case of `CCOC(=O)c1c(C2CC2)csc1NC(=O)CSCc1c(C)noc1C`, the B-score is -3.6 (active).
In the case of `Cc1cc(/C=N/n2cnnc2)c(C)n1-c1cccc(C(=O)O)c1`, the B-score is -0.0541 (inactive).
On to `CC1CCN(c2oc(-c3ccccc3F)nc2C#N)CC1`, for which the B-score was 8.13 (active).
As for `COc1ccc(OC)c(N=Cc2c(O)[nH]c3ccccc23)c1`, the B-score was 1.65 (inactive).
For the compound `O=C(Nc1nncs1)c1ccccc1NS(=O)(=O)c1cccs1`, the B-score is -0.0134 (inactive).
For the compound `COc1cccc(NC(=O)C2CCCN2C(=O)OCc2ccccc2)c1` (centres undefined), the B-score was 0.12 (inactive).
With `CCOc1ccc(-c2nnc3ccc(SC)nn23)cc1` the figure was -4.57 (active).
In the case of `C#CCNc1nc(C(C)C)nc2c1nnn2Cc1ccccc1F`, the B-score is 8.02 (active).
On to `CCn1c(SCC(=O)Nc2ccccc2F)nc2c(c1=O)SC(C)C2` (centres undefined), for which the B-score was 0.8 (inactive).
Take `CC1(C)CC(=O)C(C=NCc2cccnc2)=C(O)C1`: the B-score is 1.34 (inactive).
As to `COc1ccc(CCNc2ncnc3nc[nH]c23)cc1OC`, the B-score is 12.7 (active).
As to `COc1ccc(CCN(C)C(=O)C2CCCN(Cc3ccc(OC)c(OC)c3)C2)cc1OC` (centres undefined), the B-score is 5.3 (active).
With `Cn1c2ccccc2c2c(C(=O)N3CCN(c4ccc(F)cc4)CC3)cn(C3CCCC3)c(=O)c21` the figure was 0.395 (inactive); with `COc1ccc(C2/C(=C(/O)c3ccccc3)C(=O)C(=O)N2c2ncccn2)cc1OC` (centres undefined), -0.0203 (inactive).
Take `O=C(NCc1cccnc1)c1ccc(CS(=O)(=O)c2ccc(Br)cc2)o1`: the B-score is -0.0969 (inactive).
As for `CC(=O)OC(C)C[N+](C)(C)C` (centres undefined), the B-score is 6.75 (active).
In the case of `COc1ccc(CNC(=O)c2cc3c(=O)n4ccccc4nc3n(CC3CCCO3)c2=N)cc1` (centres undefined), the B-score is -0.73 (inactive).
Regarding `COC(=O)C(C)Sc1nc2c(c(=O)n(C)c(=O)n2C)n1Cc1cccc(C)c1` (centres undefined), the B-score is 0.892 (inactive).
As for `CC1CCc2c(sc3c2C2=NS(=O)(=O)CCN2C=N3)C1` (centres undefined), the B-score is 1.19 (inactive).
For the compound `O=C(NCc1ccccn1)c1cc2ccccc2oc1=O`, the B-score is 0.0147 (inactive).
In the case of `CCOC(=O)N1CCC(NC(=O)COc2cc(=O)n(C)c3ccccc23)CC1`, the B-score is 0.112 (inactive).
As for `COCCNC(=O)C(c1ccc(C)o1)N(Cc1ccccc1)C(=O)Cn1nnc2ccccc21` (centres undefined), the B-score is 0.0616 (inactive).
With `COc1cccc(NC(=O)CN(C)S(=O)(=O)c2ccc(C)cc2)c1` the figure was -0.881 (inactive); with `CCCCn1nc(C(=O)N2CCc3ccccc32)c2ccccc2c1=O`, 0.35 (inactive).
As for `CC1(C)CC(=O)c2sc(N)nc2C1`, the B-score was -0.282 (inactive).
`COc1ccc(CCN2CNc3c(c(=O)n(C)c(=O)n3C)C2)cc1OC`: the B-score is -0.27 (inactive).
For `Cn1c(/C(C#N)=C2/CCCCCN2)nc2ccccc21`, the B-score was 11.4 (active).
Turning to `C#CCN1C(=O)C(O)(CC(=O)c2cc(OC)ccc2OC)c2ccccc21` (centres undefined), the B-score was 0.733 (inactive).
With `Cn1c(=O)n(C)c2cc(C(=O)Nc3ccc4c(c3)OCO4)ccc21`, the B-score is -2.3 (inactive).
`CCOC(=O)c1[nH]c2c(c1C)C(=O)CC(c1ccc(N(C)C)cc1)C2` (centres undefined): the B-score was -1.04 (inactive).
The same measure for `C=CCSc1nc2c(c(=O)[nH]1)C(C(C)C)C(C#N)=C(N)O2` (centres undefined): 10.1 (active).
With `CC(=O)Nc1ccc(S(=O)(=O)N2CCSCC2)cc1`, the B-score is -0.0119 (inactive).
For `COc1ccc(-c2nc(CS(=O)CC(=O)NCc3ccccn3)c(C)o2)cc1` (centres undefined), the B-score was -1.3 (inactive).
With `Cc1cc(N2CCN(Cc3ccc4c(c3)OCO4)CC2)n2ncnc2n1`, the B-score is 0.443 (inactive).
With `c1ccc(-n2ncc(-c3nn[nH]n3)n2)cc1`, the B-score was -1.26 (inactive).
For `CCCSc1nc2c(c(=O)n(C)c(=O)n2C)n1Cc1ccc(C)cc1`, the B-score was 1.94 (inactive).
Turning to `COc1ccc(-n2nnc3c(=O)n(CC(=O)N4CCC(Cc5ccccc5)CC4)cnc32)cc1`, the B-score is -0.0249 (inactive).
For `CCOc1ccc(OCC)c(NC(=O)C(NS(=O)(=O)c2ccc3c(c2)oc(=O)n3C)C(C)C)c1` (centres undefined), the B-score is -0.175 (inactive).
On to `CN(C)Cc1c(C#N)c2ccccc2n1C`, for which the B-score was -1.12 (inactive).
Regarding `CC(C)(C)c1nc(NCC2CCCO2)c2nnn(Cc3ccccc3)c2n1` (centres undefined), the B-score is 0.157 (inactive).
Regarding `CCOc1ccc(Cn2c(SCCCCC#N)nc3c2c(=O)n(C)c(=O)n3C)cc1OCC`, the B-score is 10.1 (active).
Consider `CCOC(=O)Cn1c(=O)oc2cc(S(=O)(=O)N(C)Cc3ccco3)ccc21`, for which the B-score is 0.239 (inactive).
On to `CCOC(=O)c1ccc(Nc2cc(C)nc3nc(C)nn23)cc1`, for which the B-score was 0.18 (inactive).
The same measure for `CCOc1cc(C(=O)N2CCc3cc(OC)c(OC)cc3C2)ccc1OC(F)F`: 15.1 (active).
With `Cc1cc(NC(=O)CN2CCCCC2C)nc2c1c(=O)oc1ccccc12` (centres undefined) the figure was -0.0379 (inactive); with `CC(CNC(=O)c1ccc(Br)o1)NC(=O)c1ccc(Br)o1` (centres undefined), -0.012 (inactive).
Turning to `Cc1cccc(-n2nc3c(c2NC(=O)c2ccc(Br)o2)CSC3)c1C`, the B-score is 0.109 (inactive).
For the compound `COC(=O)COc1ccc2oc(=O)cc(C)c2c1`, the B-score is 0.00198 (inactive).
Regarding `C=CCn1cnc2scc(-c3ccccc3)c2c1=O`, the B-score was 10.5 (active).
With `Cc1cc(Cl)c(S(=O)(=O)NCc2cccnc2)cc1OCC(N)=O` the figure was 0.213 (inactive).
With `CCCCn1c(CN2CCN(CCO)CC2)nc2ccccc21`, the B-score was 1.03 (inactive).
